Source: PubChem BioAssay
ROMK primary = modulators of human ROMK potassium channel. 130,000 compounds, 2% hits. B-score at 10 µM. Tet-inducible ROMK, thallium flux fluorescence; actives lie on both sides;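 active = signal ratio slope over the read window, or its plate-corrected B-score, at least 3 SD from the plate mean, either direction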;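 also: B-score of the F/F0 ratio slope over 7 to 12 s after thallium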
Target sequence (P48048 whole entry, looked up): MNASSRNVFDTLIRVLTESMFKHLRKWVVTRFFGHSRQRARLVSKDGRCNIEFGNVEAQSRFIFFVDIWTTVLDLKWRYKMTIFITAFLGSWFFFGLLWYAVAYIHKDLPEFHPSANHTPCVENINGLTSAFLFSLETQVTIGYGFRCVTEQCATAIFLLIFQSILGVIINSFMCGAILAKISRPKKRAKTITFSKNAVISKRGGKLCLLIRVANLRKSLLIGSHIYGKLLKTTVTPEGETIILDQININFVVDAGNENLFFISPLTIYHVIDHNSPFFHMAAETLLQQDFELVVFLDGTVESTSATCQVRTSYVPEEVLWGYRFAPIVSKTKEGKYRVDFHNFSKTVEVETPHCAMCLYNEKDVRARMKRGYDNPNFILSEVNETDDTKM
HCT116 PTEN-null = PTEN-deleted cell growth suppression; HCT116 PTEN-null viability, CellTiter-Glo, 60 h; stronger effect = lower value; viability, % at 10 µM; 140,000 compounds, 1.2% hits;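 active = viability at or below a set limit, 4 SD under the median of all tested compounds, cut at about 3.7% in these data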;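 also: PTEN knockout HCT116 line with beta catenin targeted HCT116 as companion control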
Insulin prom inh = TRM-6 insulin promoter activity inhibition. AID 1273. 130,000 compounds, 0.9% hits. inhibition, % at 2 µM. TRM-6 cells (human fetal islet line), insulin promoter-eGFP reporter, imaging; reporter expression induced with tamoxifen;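 active = inhibition above the mean plus 3 SD, with well images judged a real hit on visual review, cut at about 60% in these data, passing the limit was not always enough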
HCT116 bCat-KO = beta-catenin-lacking colon tumor cell growth suppression | HCT116 beta-catenin knockout viability, CellTiter-Glo, 60 h; stronger effect = lower value | viability, % at 10 µM | 140,000 compounds, 1.5% hits | AID 818;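 active = viability at or under a set limit, the compound median less 4 SD, cut at about 6% in these data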
p97 ATPase inh = inhibitors of human p97 ATPase | inhibition, % at 8 µM | 220,000 compounds, 0.42% hits | recombinant p97 ATPase, Kinase-Glo ATP luminescence, 3 h | P55072; in the data active = inhibition above about 15%
L major viab = reduces viability of Leishmania major promastigotes; AID 1063; resazurin fluorescence viability; inhibition, % at 10 µM; 200,000 compounds, 9% hits; in the data active = inhibition above about 50%;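 also: promastigotes grown with compound for 44 hours at 28 °C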
A number is an active result. Only some compounds are listed: those with a hit (about 10% of all), similar ones and a draw of the others.

How did Cc1ccc(NC(=S)N2CCCC(c3nc4ccc(C)cc4[nH]3)C2)c(C)c1 (stereo unspecified) do in these assays?
HCT116 PTEN-null: inactive; Insulin prom inh: inactive; HCT116 bCat-KO: inactive; p97 ATPase inh: inactive; L major viab: 62

How did CCOC(=O)N1CCN(CC(O)COC2CC(C)CCC2C(C)C)CC1 (stereo unspecified) do in these assays?
HCT116 PTEN-null: inactive; Insulin prom inh: inactive; HCT116 bCat-KO: inactive; p97 ATPase inh: inactive; L major viab: 95.0

What do the screens show for `COc1cc(COCC(O)CN2CCN(CCN3C(=O)c4cccc5cccc(c45)C3=O)CC2)cc(OC)c1OC` (stereo unspecified)?
ROMK primary: inactive; HCT116 PTEN-null: inactive; Insulin prom inh: inactive; HCT116 bCat-KO: inactive; p97 ATPase inh: inactive; L major viab: inactive

How did Cc1[nH]c2ccccc2c1C(=O)CN1CCN(C/C=C/c2ccccc2)CC1 do in these assays?
HCT116 PTEN-null: inactive; Insulin prom inh: inactive; HCT116 bCat-KO: inactive; p97 ATPase inh: inactive; L major viab: 83

What do the screens show for `N=c1ccn(CC(=O)c2ccc(-c3ccccc3)cc2)cc1`?
ROMK primary: inactive; p97 ATPase inh: inactive; L major viab: 99.0

What do the screens show for `COC(=O)c1sc2nc(CN3CCN(c4cccc(C(F)(F)F)c4)CC3)[nH]c(=O)c2c1C`?
HCT116 PTEN-null: inactive; HCT116 bCat-KO: inactive; p97 ATPase inh: inactive; L major viab: inactive

How did CN(c1ccccc1)S(=O)(=O)c1ccc(C(=O)Nc2nnc(-c3ccc(F)cc3)o2)cc1 do in these assays?
HCT116 PTEN-null: inactive; HCT116 bCat-KO: inactive; p97 ATPase inh: inactive; L major viab: inactive

What do the screens show for `COc1ccc(COc2ccccc2C(=O)Nc2ccccn2)cc1[N+](=O)[O-]`?
ROMK primary: inactive; HCT116 PTEN-null: inactive; Insulin prom inh: inactive; HCT116 bCat-KO: inactive; p97 ATPase inh: inactive; L major viab: 62

What do the screens show for `Cc1nn(C)c(C(=O)NCc2ccc(Cl)cc2)c1Cl`?
ROMK primary: inactive; HCT116 PTEN-null: inactive; Insulin prom inh: inactive; HCT116 bCat-KO: inactive; p97 ATPase inh: inactive; L major viab: inactive

Results for c1ccc(CN2CCN(CCOCCOc3cccc4ccccc34)CC2)cc1 ?
ROMK primary: inactive; p97 ATPase inh: inactive; L major viab: inactive

Results for COc1cc(NC(=O)c2ccco2)c(C(=O)OCC(=O)c2c[nH]c3ccccc23)cc1OC ?
ROMK primary: inactive; HCT116 PTEN-null: inactive; Insulin prom inh: inactive; HCT116 bCat-KO: inactive; p97 ATPase inh: inactive; L major viab: 55

How did C/C(=N\NC(N)=S)c1ccc2c(c1)OCCO2 do in these assays?
p97 ATPase inh: inactive

What do the screens show for `CCCS(=O)(=O)c1c(S(=O)(=O)CCC)c2cnccn2c1C(=O)c1ccc(F)cc1`?
ROMK primary: inactive; HCT116 PTEN-null: inactive; HCT116 bCat-KO: inactive; p97 ATPase inh: inactive; L major viab: inactive

How did CCC(c1nnnn1Cc1ccc2c(c1)OCO2)N1CCN(c2ccc(OC)cc2)CC1 (stereo unspecified) do in these assays?
HCT116 PTEN-null: inactive; HCT116 bCat-KO: inactive; p97 ATPase inh: inactive; L major viab: 71

What do the screens show for `CC(C)c1ccccc1NC(=O)COC(=O)Cc1ccsc1`?
ROMK primary: inactive; HCT116 PTEN-null: inactive; HCT116 bCat-KO: inactive; p97 ATPase inh: inactive; L major viab: inactive

How did CCn1c(O)c(N=NC(=O)Cn2ccc(C(F)(F)F)n2)c2ccccc21 do in these assays?
HCT116 PTEN-null: inactive; Insulin prom inh: inactive; HCT116 bCat-KO: inactive; p97 ATPase inh: inactive; L major viab: 67

What do the screens show for `CC(C)(C)NCCOc1ccc(Br)cc1`?
ROMK primary: inactive; HCT116 PTEN-null: inactive; Insulin prom inh: inactive; HCT116 bCat-KO: inactive; p97 ATPase inh: inactive; L major viab: 95

Results for Cc1cc(C)cc(-n2c(C)cc(C(=S)N3CCOCC3)c2C)c1 ?
HCT116 PTEN-null: inactive; Insulin prom inh: inactive; HCT116 bCat-KO: inactive; p97 ATPase inh: inactive; L major viab: 55.4

Results for Cc1nc2ccccn2c1C(=O)OCC#N ?
ROMK primary: inactive; Insulin prom inh: inactive; p97 ATPase inh: inactive; L major viab: inactive

Results for Cn1c(=O)c(C(=O)Nc2ncccc2O)c(O)c2ccccc21 ?
HCT116 PTEN-null: inactive; Insulin prom inh: inactive; HCT116 bCat-KO: inactive; p97 ATPase inh: inactive; L major viab: inactive

Results for COc1cccc(CC2(CO)CCN(S(=O)(=O)N(C)C)CC2)c1 ?
ROMK primary: inactive; p97 ATPase inh: inactive; L major viab: inactive

Results for Cn1cccc1C(=O)Nc1nc(-c2ccccn2)cs1 ?
ROMK primary: inactive; HCT116 PTEN-null: inactive; Insulin prom inh: inactive; HCT116 bCat-KO: inactive; p97 ATPase inh: inactive; L major viab: 100

How did CCC(CC)NC(=O)/C=C/c1ccccc1Cl do in these assays?
ROMK primary: inactive; HCT116 PTEN-null: inactive; Insulin prom inh: inactive; HCT116 bCat-KO: inactive; p97 ATPase inh: inactive; L major viab: inactive
